Assay results taken from PubChem BioAssay (Tox21).
Records with an inconclusive call do not appear. Calls of active or inactive are those of the source. Calls come from the whole dose curve; as a rule, active = well fitted activation curve with a large enough effect in the repeat runs; inconclusive = weak or mixed curves; inactive = flat fitted curve, though single readings scatter.

Experiment: A CellTox Green Cytotoxicity Assay to monitor cytotoxicity in HEK293 cells - 40 hour (AID 1224871); note: nearly all actives have a fitted effect of over 45% in size
Conditions: CellTox Green fluorescence; series mostly up to 76.8 µM; cytotoxicity increase: at the top concentration
Excerpt: National Center for Advancing Translational Sciences [NCATS]
NIH Chemical Genomics Center [NCGC]
U.S. Environmental Protection Agency [EPA]
National Institutes of Environmental Health Sciences [NIEHS]
National Toxicology Program [NTP]
Cell-based models are critical for drug discovery. Determining the natural cytotoxic effects resulting from test compounds is an essential research activity. A CellTox Green Cytotoxicity Assay to monitor cytotoxicity in real time of continues cell culture during 40 hours of the compound treatment was used to screen Tox21 10K library compounds in Hek293 cells. CellTox Green Cytotoxicity Assay is a nonlytic, homogeneous, biofluorescent method to measure cytotoxicity in cell culture after experimental manipulation. The assay system uses a proprietary asymmetric cyanine dye that is excluded from viable cells but preferentially stains the dead cell's DNA. […] Viable cells produce no appreciable increases in fluorescence. Therefore, the fluorescence signal produced by the binding interaction with dead cell DNA is proportional to cytotoxicity.
The mixture of Hek293 cell suspension and reagents were dispensed at 600cells/6 ul/well in 1536-well tissue culture treated black solid bottom plates using a Multidrop dispenser. After the assay plates were incubated at a 37 C/5% CO2 incubator for 5 hours, 23 nL of compounds dissolved in DMSO, positive and negative controls was transferred to the assay plate by a pintool work station. The plates were incubated at 37 C for 40 hours. The fluorescence intensity were measured at 0h, 8h, 16h, 24h, 32h and 40h time points using ViewLux plate reader during compound treatment.
% is set by controls: 0 for no effect and ±100 for the full control effect; potency is the fitted concentration of half-maximal effect.

Compound	cytotoxicity increase	Potency
CCCCCc1ccco1	5.16% [at 35.3 µM] (inactive)	–
CC(C)c1ccc(C#N)cc1	11.8% (inactive)	–
CC(=O)OC(C)C[N+](C)(C)C (stereo not given)	5.85% [at 35.3 µM] (inactive)	–
C/C(C=O)=C\c1ccccc1	4.94% (inactive)	–
CC1=CC[C@@]23C[C@@H]1C(C)(C)[C@@H]2CC[C@H]3C	27.2% (inactive)	–
Nc1ccn([C@H]2CS[C@@H](CO)O2)c(=O)n1	-1.71% (inactive)	–
Cc1c(C2(c3cc(Br)c(O)c(Br)c3C)OS(=O)(=O)c3ccccc32)cc(Br)c(O)c1Br	-21% (inactive)	–
CC1CCCC(=O)C1=O (stereo not given)	8.07% (inactive)	–
ClC1=C(Cl)C1(Cl)Cl	-8.87% (inactive)	–
CCC(CO)(CO)CO	2.1% (inactive)	–
CCCCOC(=O)CCCCC(=O)OCCCC	12.7% (inactive)	–
CC(O)Cn1cnc2c1c(=O)n(C)c(=O)n2C (stereo not given)	6.59% [at 35.3 µM] (inactive)	–
CCCOC(=O)c1c(Cl)c(Cl)c(Cl)c(Cl)c1C(=O)OCCC	24.4% (inactive)	–
O=C(O)CNC(=O)c1ccccc1I	-14.6% [at 35.3 µM] (inactive)	–
CC1=C2[C@@H]([C@H](C)CC[C@H]2/C=C(\C)C(=O)O)[C@H](O)C1	-1.57% (inactive)	–
COC(=O)CC(C(C)=O)C(=O)OC (stereo not given)	-4.81% (inactive)	–
CC(C)(C)CCCCCCOC(=O)c1ccccc1C(=O)OCCCCCCC(C)(C)C	-6.18% (inactive)	–
COC1CCC=CO1 (stereo not given)	-1.77% (inactive)	–
O=CNNC=O	-6.73% (inactive)	–
CC(C)C(O)C(C)(C)CO (stereo not given)	25.5% (inactive)	–

Compound	cytotoxicity increase	Potency
CC(CO)(CO)C(=O)O	-5.19% (inactive)	–
c1ccc2sc(SSc3nc4ccccc4s3)nc2c1	14.8% [at 15.8 µM] (inactive)	–
O=C(c1ccccc1)C1CCC1	–	24.5 µM (active)
CC(=O)OCC1=C(C(=O)O)N2C(=O)[C@@H](NC(=O)CSc3ccncc3)[C@H]2SC1	1.55% [at 35.3 µM] (inactive)	–
O=C(O)CCS	-10.2% (inactive)	–
CNCc1ccc(NC(=O)c2c[nH]c3c2C(=O)CCC3)cc1	-10.5% (inactive)	–
CC(C)Cc1ccc(CC(=O)O)cc1	–	15.1 µM (active)
COc1ccc(-n2nc(C(F)F)cc2-c2ccc(S(C)=O)cc2)cc1 (stereo not given)	1.6% (inactive)	–
O=C(O)CN1C(=O)c2cccc3cccc(c23)C1=O	3.1% [at 35.3 µM] (inactive)	–
CC(C)OC(=O)c1ccccc1C(=O)OC(C)C	15.4% (inactive)	–
CC(C)(C)C1(CCc2ccc(Cl)cc2)CO1 (stereo not given)	28% (inactive)	–
Cc1oc(=O)oc1COC(=O)[C@@H]1N2C(=O)[C@@H](NC(=O)[C@H](N)c3ccccc3)[C@H]2SC1(C)C	4.67% [at 35.3 µM] (inactive)	–
CC(C)(C)S	-6.12% (inactive)	–
CCCC(=O)OC(=O)CCC	1.67% (inactive)	–
CCCCCCCC/C=C/C(=O)O	6.82% [at 35.3 µM] (inactive)	–
O=c1[nH]c2cc(C(F)(F)F)c(N3CCOCC3)cc2n(CP(=O)(O)O)c1=O	-7.51% [at 35.3 µM] (inactive)	–
CC(CCc1ccc(O)cc1)NCCc1ccc(O)c(O)c1 (stereo not given)	-10.6% [at 35.3 µM] (inactive)	–
CC12CC3CC(C)(C1)CC(N)(C3)C2	-9.81% [at 35.3 µM] (inactive)	–
Cc1ccc(NC(=O)N(C)C)cc1NC(=O)N(C)C	0.769% (inactive)	–
CCC(CO)(CO)[N+](=O)[O-]	-6.81% (inactive)	–
